# Reference: article PMC4336329 (PLoS ONE, 2015)
# In all, about 310,000 compounds went through this assay and about 14,000 (4.5%) showed an effect of 50% or more. Effects have a minus sign here. The entries come from a sample that favours strong results as a whole.
# Target: human ether-à-go-go-related gene (hERG) potassium channel (human, UniProt Q12809)
# Test: primary screen, population patch clamp on CHO cells stably expressing hERG; higher = less effect of the substance
# 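Also: peak tail current of the secondary pulse compared with the same well before compound.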
# Sequence of human ether-à-go-go-related gene (hERG) potassium channel (Q12809 whole entry, looked up): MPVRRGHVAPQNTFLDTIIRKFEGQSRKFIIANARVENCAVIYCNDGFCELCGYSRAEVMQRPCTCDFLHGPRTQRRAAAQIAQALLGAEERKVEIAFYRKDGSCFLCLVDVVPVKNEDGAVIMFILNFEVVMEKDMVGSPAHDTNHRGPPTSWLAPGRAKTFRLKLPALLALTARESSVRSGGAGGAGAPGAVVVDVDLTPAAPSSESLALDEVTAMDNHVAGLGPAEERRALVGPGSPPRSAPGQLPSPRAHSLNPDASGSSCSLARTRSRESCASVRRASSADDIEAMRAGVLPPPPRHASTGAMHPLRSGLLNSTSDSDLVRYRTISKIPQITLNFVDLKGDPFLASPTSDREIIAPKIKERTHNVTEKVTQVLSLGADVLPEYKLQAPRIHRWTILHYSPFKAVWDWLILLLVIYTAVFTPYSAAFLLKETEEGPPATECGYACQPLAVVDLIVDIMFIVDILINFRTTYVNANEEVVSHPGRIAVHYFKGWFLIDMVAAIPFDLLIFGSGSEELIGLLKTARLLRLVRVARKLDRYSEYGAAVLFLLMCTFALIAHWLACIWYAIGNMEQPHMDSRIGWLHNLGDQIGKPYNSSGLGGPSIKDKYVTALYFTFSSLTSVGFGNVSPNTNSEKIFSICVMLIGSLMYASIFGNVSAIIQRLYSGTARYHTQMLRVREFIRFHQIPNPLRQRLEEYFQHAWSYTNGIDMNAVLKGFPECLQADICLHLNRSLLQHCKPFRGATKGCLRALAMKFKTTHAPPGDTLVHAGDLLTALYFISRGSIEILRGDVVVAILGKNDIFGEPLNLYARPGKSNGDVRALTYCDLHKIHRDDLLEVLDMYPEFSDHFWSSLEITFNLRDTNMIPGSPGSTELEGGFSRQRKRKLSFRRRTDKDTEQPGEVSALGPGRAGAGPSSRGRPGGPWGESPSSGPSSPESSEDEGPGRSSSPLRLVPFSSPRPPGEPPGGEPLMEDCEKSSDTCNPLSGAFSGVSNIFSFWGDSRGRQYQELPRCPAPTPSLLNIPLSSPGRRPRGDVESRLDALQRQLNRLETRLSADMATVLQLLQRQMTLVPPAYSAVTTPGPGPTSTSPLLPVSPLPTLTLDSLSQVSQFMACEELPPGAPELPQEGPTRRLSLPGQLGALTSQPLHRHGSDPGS
row,SMILES,"hERG current change (%, negative = inhibition) at 10uM"
1,CCc1cc2c(=O)n(Cc3ccco3)c(SCC(=O)NCC3CCCO3)nc2s1 (stereo not shown),-70.2%
2,Cc1c(N=Cc2c(O)n(CCc3ccc(F)cc3)c(=O)[nH]c2=O)c(=O)n(-c2ccccc2)n1C,-61.9%
3,CCN(C(=O)CSc1nc2cc(Cl)ccc2c(=O)n1CC(C)C)C1CCS(=O)(=O)C1 (stereo not shown),2.51%
4,COc1ccc(OC)c(C2=NOC(C(=O)Nc3cc(C)on3)C2)c1 (stereo not shown),17.2%
5,Cc1cc(=O)n2c3ccccc3n(C)c2n1,9.7%
6,Cc1ccc2nc(COc3ccc(N(C)S(=O)(=O)c4ccccc4)cc3)cc(=O)n2c1,-56%
7,COc1nc(Nc2ccccc2)nc(OC)n1,5.84%
8,O=C(CSc1nnc(-c2ccccc2Br)o1)N1CCN(C(=O)c2ccco2)CC1,-40.9%
9,CN(Cc1nc2ccccc2c(=O)[nH]1)C(=O)c1ccc(S(=O)(=O)N(C)C)cc1,4.04%
10,Cc1cc(OC(C)C(=O)N[C@H](C(=O)O)c2ccccc2)c2c3c(c(=O)oc2c1)CCC3 (stereo partly shown),-3.23%
11,CSc1ccc(NC(=O)N2CCC(C(=O)c3ccc(F)cc3)CC2)cc1,-40.9%
12,COc1ccccc1N1CCN(C(=O)c2nn(C)c3c2CS(=O)(=O)c2ccccc2-3)CC1,2.07%
13,CC(=O)Nc1ccccc1NC(=O)C/C(C)=N/NC(=O)Cc1cccc2ccccc12,10.8%
14,CN1CCC(O)(c2ccccc2)C(C(=O)c2ccccc2)C1 (stereo not shown),-2.34%
15,Cc1ccn(CC(=O)NC2CCCN(Cc3ccc(CC(C)C)cc3)C2)n1 (stereo not shown),-55.2%
16,COc1ccc(Cl)cc1C(=O)CSc1nnnn1C1CCCCC1,-4.88%
17,CCCOC(=O)C(C)n1cnc2scc(-c3ccc(C)cc3)c2c1=O (stereo not shown),6.79%
18,COc1ccc2oc(C(=O)N(C)Cc3ccc4c(c3)OCCO4)c(C)c2c1,-10.5%
19,Cc1ccc(C)c(-c2ccc(=O)n(Cc3c(F)cccc3Cl)n2)c1,3.88%
20,COc1ccc(-c2cnc(NCc3cc4c(cc3[N+](=O)[O-])OCO4)n2C)cc1,-48.4%
21,CCOC(=O)CCNC(=O)N1CCCC(C(=O)c2ccc3c(c2)OCO3)C1 (stereo not shown),2.31%
22,CCOc1ccc(C(=O)NCCCCNC(=O)c2ccc(OCC)cc2)cc1,21.8%
23,O=C(Nc1ccncc1)c1cccc(S(=O)(=O)N2CCN(c3ccc(F)cc3)CC2)c1,-82.9%

row,SMILES,"hERG current change (%, negative = inhibition) at 10uM"
1,Cc1cc(C(=O)NCc2ccc3c(c2)OCO3)n(-c2ccccc2)n1,-14.8%
2,COc1ccc(C(CNC(=O)c2oc3ccc(OC)cc3c2C)N2CCCC2)cc1 (stereo not shown),-67.5%
3,Cc1ccc(C(=O)CCC(=O)N2CCN(C(=O)c3ccco3)CC2)cc1,-56.2%
4,CCc1ccc(NC(=O)CN(c2cc(C)cc(C)c2)S(=O)(=O)c2c(C)[nH]c(=O)[nH]c2=O)cc1,-33.7%
5,CC(C)(C)c1ccc(C(=O)N2CCC(NC(=O)c3ccccc3)CC2)cc1,-1.48%
6,CN(CC(=O)Nc1ccc(F)c(F)c1F)C(=O)c1ccc(-n2cncn2)c([N+](=O)[O-])c1,-40.6%
7,Nc1c2c(nc3cccc(Cl)c13)N(c1ccccc1)CC2,31.7%
8,CCCCn1c(=O)n(Cc2cccc(F)c2)c(=O)c2c1ncn2Cc1ccco1,-14.7%
9,CN(C)c1ccc(N2C(=NC(=O)C3CCCO3)SC3CS(=O)(=O)CC32)cc1 (stereo not shown),11.1%
10,O=C(CN1CCOCC1)Nc1ccc2c(c1)OCO2,17.3%
11,CC1CCN(Cc2nnc(-c3cccc(Br)c3)o2)CC1,-0.585%
12,Cc1ccccc1Cn1c(CN2CCN(C(=O)c3ccco3)CC2)nc2c1c(=O)n(C)c(=O)n2C,-45%
13,Cc1noc(C)c1CCC(=O)NC1CCCN(Cc2ccc(CC(C)C)cc2)C1 (stereo not shown),-66.8%
14,COc1cc(OC)c2ccc(=O)oc2c1C(CC(=O)N1CCCC1)c1ccc(N(C)C)cc1 (stereo not shown),10.2%
15,O=C(Nc1ccccc1)N1CCC(O)(c2cccc(C(F)(F)F)c2)CC1,-6.72%
16,NC1=NC(=O)C(CC(=O)c2ccc(Cl)cc2)S1 (stereo not shown),1.23%
17,Cc1cc(-c2ccccc2)nc(N/N=C/c2ccco2)n1,-0.804%
18,COc1ccccc1P(=O)(c1ccccc1)c1ccccc1,15.1%
19,N#C/C(C(=O)N1CCOCC1)=c1/s/c(=C\c2ccccn2)c(=O)n1-c1ccccc1,17.6%
20,O=C(CSc1ncnc2scc(-c3ccccc3)c12)Nc1ccc(C(=O)O)cc1,8.17%
21,COc1ccc(CCNC(=O)C2CCN(S(=O)(=O)c3cnc[nH]3)CC2)cc1OC,13.7%
22,OC(COc1ccc2cc(Br)ccc2c1)CN1CCN(c2ccccn2)CC1 (stereo not shown),1.85%
23,COc1cccc(N2CCN(c3ccc4nnc(CCC(=O)Nc5ccccc5OC)n4n3)CC2)c1,-62.6%
